In the supplement of paper PMC9262897, “Low-cost anti-mycobacterial drug discovery using engineered E. coli” (Nature Communications, 2022):
Where a name gives a salt, the structure may show the parent alone. ± gives the standard deviation of the averaged measurements.

The molecules below were run on E. coli TESEC Mtb Asd (assay: growth (OD600 after 10 h); higher = more growth (less inhibition)). Conditions: arabinose induction (level): Low; compound 0.1 mM; raw OD600 reference: median of DMSO wells 0.417, cell-free background 0.041.
Description: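 TESEC E. coli strains in which the native enzyme is deleted and replaced by arabinose-inducible Mtb Asd, DapB, CysH or TrpD, each grown in its selective medium. Strains were screened against the Prestwick library at 0.1 mM and 1% DMSO in 384-well format at low and high arabinose induction. Growth is read as OD600 after 10 h in triplicate.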

How did the growth turn out when `CC(N)C(O)c1ccccc1` (stereo not given) [Phenylpropanolamine hydrochloride] was run?
The growth was 0.433 ± 0.067.

With `CC[C@@]1([C@@H]2O[C@@H]([C@H]3O[C@@](O)(CO)[C@H](C)C[C@@H]3C)C[C@@H]2C)CC[C@H]([C@]2(C)CC[C@]3(C[C@H](O)[C@@H](C)[C@@H]([C@@H](C)[C@@H](OC)[C@H](C)C(=O)O)O3)O2)O1` [Monensin sodium salt] as the molecule, how does the growth read?
Its growth is 0.408 ± 0.016.

With `CC(C)[N+](C)(CCC(C(N)=O)(c1ccccc1)c1ccccc1)C(C)C` [Isopropamide iodide] as the molecule, how does the growth read?
The growth was 0.41 ± 0.036.

`CN1C[C@H](C(=O)N[C@]2(C)O[C@@]3(O)[C@@H]4CCCN4C(=O)[C@H](Cc4ccccc4)N3C2=O)C[C@@H]2c3cccc4[nH]cc(c34)C[C@H]21` [Dihydroergotamine tartrate] was tested. Which growth did it give?
Its growth is 0.123 ± 0.0052.

With `CN1[C@@H]2C[C@@H](OC(=O)[C@H](CO)c3ccccc3)C[C@H]1[C@@H]1O[C@@H]12` [Scopolamine hydrochloride] as the molecule, how does the growth read?
The growth was 0.453 ± 0.025.

How did the growth turn out when `CN1[C@@H]2CC[C@H]1C[C@@H](OC(=O)[C@H](CO)c1ccccc1)C2` [Hyoscyamine (L)] was run?
The growth was 0.377 ± 0.074.

With `CN(C)C(=O)Oc1ccc[n+](C)c1` [Pyridostigmine iodide] as the molecule, how does the growth read?
The growth was 0.434 ± 0.076.

How did the growth turn out when `CC[N+]1(C)CCCC(OC(=O)C(O)(c2ccccc2)c2ccccc2)C1` (stereo not given) [Pipenzolate bromide] was run?
The growth was 0.469 ± 0.025.

For `CC(Cc1ccccc1)NCCC(c1ccccc1)c1ccccc1` (stereo not given) [Prenylamine lactate], which growth is on record?
Its growth is 0.0471 ± 0.00089.

With `C#C[C@]1(O)CC[C@H]2[C@@H]3CCC4=CC(=O)CC[C@]4(C)[C@H]3CC[C@@]21C` [Ethisterone] as the molecule, how does the growth read?
Its growth is 0.41 ± 0.063.

With `CCNCC(O)c1cccc(O)c1` (stereo not given) [Etilefrine hydrochloride] as the molecule, how does the growth read?
Its growth is 0.367 ± 0.035.

How did the growth turn out when `COc1cccc(C2(O)CCCCC2CN(C)C)c1` (stereo not given) [Tramadol hydrochloride] was run?
Its growth is 0.403 ± 0.065.

`C=CCN1CC[C@]23c4c5ccc(O)c4O[C@H]2C(=O)CC[C@@]3(O)[C@H]1C5` [Naloxone hydrochloride] was tested. Which growth did it give?
Its growth is 0.498 ± 0.028.

`O=c1[nH]c2ccccc2n1C1CCN(CCCC(c2ccc(F)cc2)c2ccc(F)cc2)CC1` [Pimozide] was tested. Which growth did it give?
Its growth is 0.396 ± 0.015.

How did the growth turn out when `CC[C@@H](CO)NC(=O)[C@@H]1C=C2c3cccc4[nH]cc(c34)C[C@H]2N(C)C1` [Methylergometrine maleate] was run?
The growth was 0.267 ± 0.069.

For `C[C@]12Cc3c[nH]nc3C[C@@H]1CC[C@@H]1[C@@H]2CC[C@@]2(C)[C@H]1CC[C@]2(C)O` [Stanozolol], which growth is on record?
The growth was 0.271 ± 0.051.

With `CN1CCC2(C)c3cc(O)ccc3N(C)C12` (single isomer, unassigned; (-)) [(-)-Eseroline fumarate salt] as the molecule, how does the growth read?
Its growth is 0.402 ± 0.064.

How did the growth turn out when `C[C@@H]1O[C@@H](O[C@@H]2C=C3CC[C@@H]4[C@H](CC[C@]5(C)[C@@H](c6ccc(=O)oc6)CC[C@]45O)[C@@]3(C)CC2)[C@H](O)[C@H](O)[C@H]1O` [Proscillaridin A] was run?
The growth was 0.234 ± 0.021.

For `COc1ccc(CN2CCNCC2)c(OC)c1OC` [Trimetazidine dihydrochloride], which growth is on record?
Its growth is 0.307 ± 0.11.

With `C[N+]1(C)CCOC(O)(c2ccc(-c3ccc(C4(O)C[N+](C)(C)CCO4)cc3)cc2)C1` (stereo not given) [Hemicholinium bromide] as the molecule, how does the growth read?
Its growth is 0.281 ± 0.069.

For `OC(c1ccccc1)(c1ccccc1)C1CCNCC1` [Azacyclonol], which growth is on record?
Its growth is 0.442 ± 0.019.

With `CCN(C(C)=O)c1cccc(-c2ccnc3c(C#N)cnn23)c1` [Zaleplon] as the molecule, how does the growth read?
The growth was 0.307 ± 0.086.

How did the growth turn out when `Cc1cc(C(C#N)c2ccc(Cl)cc2)c(Cl)cc1NC(=O)c1cc(I)cc(I)c1O` (stereo not given) [Closantel] was run?
The growth was 0.0874 ± 0.0013.

Which growth does the source give for `C[C@]12CC[C@H](O)C[C@H]1CC[C@@H]1[C@@H]2C[C@@H](O)[C@]2(C)[C@@H](C3=CC(=O)OC3)CC[C@]12O` [Digoxigenin] here?
Its growth is 0.458 ± 0.024.

Which growth does the source give for `COc1cc2c(c(OC)c1OC)-c1ccc(OC)c(=O)cc1[C@@H](NC(C)=O)CC2` [Colchicine] here?
Its growth is 0.355 ± 0.1.

`C=C1C[C@@H]2[C@H](CC[C@]3(C)C(=O)CC[C@@H]23)[C@@]2(C)C=CC(=O)C=C12` [Exemestane] was tested. Which growth did it give?
Its growth is 0.147 ± 0.023.

`C=C1CC[C@@]2(O)[C@H]3Cc4ccc(O)c5c4[C@@]2(CCN3CC2CC2)[C@H]1O5` [Nalmefene hydrochloride] was tested. Which growth did it give?
The growth was 0.328 ± 0.08.

`C[N+](C)(C)CCCCCCCCCC[N+](C)(C)C` [Decamethonium bromide] was tested. Which growth did it give?
Its growth is 0.444 ± 0.043.

With `CCn1cc(C(=O)O)c(=O)c2cc3c(cc21)OCO3` [Oxolinic acid] as the molecule, how does the growth read?
The growth was 0.149 ± 0.011.

How did the growth turn out when `O=P1(N(CCCl)CCCl)NCCCO1` (stereo not given) [Cyclophosphamide] was run?
Its growth is 0.446 ± 0.014.
